Experimental data from PubChem BioAssay AID1063 (University of Pittsburgh Molecular Library Screening Center, 2008).
About 18,000 (9%) of roughly 200,000 compounds were called active. What follows is part of a selection rich in actives, with near analogues and random picks from the rest. A number with no mark means an inactive call. No stated cut-off is given here; in the data, active means inhibition above about 50%; inactive means the rest.

Test: Leishmania major promastigote growth inhibition, primary screen (AID 1063);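 further: promastigotes grown with compound for 44 hours at 28 °C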
Conditions: Leishmania major promastigotes, resazurin fluorescence viability; at 10 µM; stronger effect = higher value
In the case of `OC(COc1cccc(OCC(O)CN2CCCC2)c1)CN1CCCC1` (centres undefined), the inhibition is reported as -2.43%. Compound `CSc1ncccc1C(=O)Nc1nc2ccc(F)cc2s1` has an inhibition of 28.5%. For `Fc1cc(F)c2nc(N3CCOCC3)sc2c1`, the inhibition was -5.44%. `COc1cccc2c(N/N=C/c3ccco3)cc(C)nc12` showed an inhibition of 2.22%. With `CCc1nnc(NS(=O)(=O)c2ccc(N=Cc3c(C)[nH]n(-c4ccc(C)cc4)c3=O)cc2)s1` the inhibition was -3.52%. `CC(=O)c1ccc(NC(=O)N[C@@H](Cc2ccccc2)C(=O)O)cc1` gave an inhibition of -5.12%. `C=CCc1cccc2cc(C(=O)NC3CCCC3)c(=O)oc12` gave an inhibition of 3.36%. `CCOc1ccc2[nH]c(=O)c(C(c3nnnn3CCOC)N3CCOCC3)cc2c1` (centres undefined) gave an inhibition of -4.07%. For `CCOc1ccc(CN2CCCN(C)CC2)cc1`, the inhibition was 54.1% (active). With `CCN(CC)S(=O)(=O)c1ccc(Cl)c(NC(=O)c2ccncc2)c1` the inhibition was 19.7%. For `CCOc1ccccc1C(=O)NCc1ccco1`, the inhibition was -8.32%. `CS(=O)(=O)n1nc(-c2ccccc2)nc1NCc1ccco1` gave an inhibition of -5.02%. For `O=[N+]([O-])c1cccc(-c2nnc3c4ccccc4c4ccccc4n23)c1`, the inhibition was 22%. In the case of `CCOC(=O)C1=C(CN2CCc3ccccc32)NC(=O)NC1c1cc(C)ccc1C` (centres undefined), the inhibition is reported as 11.4%. For `N=c1n(Cc2ccc(Cl)cc2)c2ccccc2n1CC(O)c1ccco1` (centres undefined), the inhibition was 85.3% (active). In the case of `CCOc1cc(N2CCOCC2)c(OCC)cc1NC(=O)c1cc(C)nc2ccccc12`, the inhibition is reported as 6.2%. Work on `Oc1cccc(C2c3[nH]c4ccccc4c3CCN2Cc2cnn(-c3ccccc3)c2)c1` (centres undefined) yielded an inhibition of -0.63%. `Cc1cccc(NC(=O)N(Cc2cc3cc(C)cc(C)c3[nH]c2=O)CC2COCCO2)c1` (centres undefined) gave an inhibition of 37.5%. `Cc1ccc(S(=O)(=O)NCCSc2ccccc2)cc1[N+](=O)[O-]` gave an inhibition of -8.64%. `CSc1cc(C)[nH]c(=O)n1` showed an inhibition of -7.37%. For `CCN(CC)C(=O)CS(=O)CC(=O)Nc1cc(OCCOC)c(Cl)cc1Cl` (centres undefined), the inhibition was 1.34%. With `O=C(CSCC(=O)Nc1cccc([N+](=O)[O-])c1)Nc1ccccc1` the inhibition was 4.18%. Work on `N#Cc1ccc(OCc2nnc(-c3ccc([N+](=O)[O-])cc3)o2)cc1` yielded an inhibition of -3.9%. Compound `CC(OC(=O)CN1C(=O)C2CCCCC2C1=O)C(=O)Nc1ncc(Cl)cc1Cl` (centres undefined) has an inhibition of -6.88%. Compound `COc1ccc(C2c3[nH]c4ccccc4c3CCN2CCCn2cccn2)cc1C` (centres undefined) has an inhibition of 16.8%. With `O=C(NNS(=O)(=O)c1ccc(F)cc1)c1cnccn1` the inhibition was -7.62%. With `CN(C)c1ccc(Nc2c3c4c(cccc4n(C)c2=O)C(=O)c2ccccc2-3)cc1` the inhibition was 59% (active). With `C/C(=N\N=C(N)N)c1ccc(Cl)cc1` the inhibition was 98.8% (active). In the case of `c1ccc(-c2nc(NCc3ccco3)c3ccccc3n2)cc1`, the inhibition is reported as 66.3% (active). For `Cc1noc(C)c1/C=N/Nc1ccc2ccccc2n1`, the inhibition was 56.6% (active). `Cc1ccc(NC(=O)CN2CCc3ccccc3C2)cc1` showed an inhibition of -2.33%. `O=C(O)[C@@H]1CCCN1c1ncnc2sc3c(c12)CCC3` showed an inhibition of -0.86%. With `COc1ccc(/C=C/C(=O)c2ccc(NS(=O)(=O)c3ccc(C)cc3)cc2)cc1O` the inhibition was 99.6% (active). `CC1CCCCC1NC(=O)CO/N=C/c1ccc(OC(F)F)cc1` (centres undefined) gave an inhibition of 13.4%.
